The results in this text go back to PubChem BioAssay (NCI).

About 83,000 compounds went through this panel and 20% of them were active in at least one assay; those are over-represented in the sample as a whole.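 How to read the values: 0–100, growth inhibition (40 = 60% inhibited); 0, no net growth; -100 to 0, cell death (-40 = 40% of starting cells died; -100 = all dead).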 Unmarked numbers belong to inactive results. The source made the active and inactive calls. Rule for the calls: active = growth percent below 10; inactive = the rest.

Among the test systems are NCI-H23 lung; NCI-H226 lung; NCI-H322M lung; HOP-62 NSCLC; NCI-H460 lung; HOP-92 NSCLC; NCI-H522 lung; A549/ATCC NSCLC; 786-0 renal; COLO 205 colon; DU-145 prostate; K-562 leukemia; MDA-MB-231 breast; RXF 393 renal; SF-268 CNS; SF-295 CNS; SF-539 CNS; UACC-257 melanoma; M14 melanoma; MALME-3M melanoma.
Holding throughout (test): NCI-60 one-dose screen, 48 h (100 = growth as untreated, 0 = no growth, -100 = all killed)
Holding throughout (settings): 10 µM

Take `COc1ccc(-c2n/c(=C\c3c(O)[nH]c4ccccc34)cc3c2=Nc2ccccc2-3)cc1`: the growth in the assay on NCI-H23 lung was 33.8%; in the assay on NCI-H226 lung it was 59.7%; in the assay with NCI-H322M lung, 96%; with HOP-62 NSCLC it was 86.2%; with NCI-H460 lung it was 9.63% (active); in the assay on HOP-92 NSCLC it was 42.1%. Besides, the growth was 63.1% in the assay on NCI-H522 lung; 37.4% in the assay with A549/ATCC NSCLC; -31.3% (active) with 786-0 renal; 35.9% in the assay with COLO 205 colon; 19.1% in the assay with DU-145 prostate; -8.09% (active) with K-562 leukemia. Moreover, the growth in the assay on MDA-MB-231 breast is 30.6%; in the assay with RXF 393 renal, 44.8%; in the assay on SF-268 CNS it was 5.04% (active); with SF-295 CNS, 38.5%; in the assay with SF-539 CNS it was 82.6%; in the assay with UACC-257 melanoma, 91.8%. The growth in the assay on M14 melanoma was 3.99% (active).

Turning to `O=C(NCc1cn(Cc2cccc(Oc3ccccc3)c2)nn1)c1cccnc1Nc1ccccc1`, the growth in the assay on NCI-H23 lung is 51.9%; in the assay with NCI-H226 lung, 61.5%; in the assay on NCI-H322M lung it was 76.9%; with HOP-62 NSCLC, 54.8%; with NCI-H460 lung it was 27%; with HOP-92 NSCLC, 34.9%. Further, the growth is 54.5% with NCI-H522 lung; 50.6% with A549/ATCC NSCLC; 51.4% with 786-0 renal; 69.9% in the assay on COLO 205 colon; 59.8% with DU-145 prostate; 31.9% with K-562 leukemia. For the same compound, the growth is 63.7% in the assay with MDA-MB-231 breast; 33.6% with RXF 393 renal; 60.5% with SF-268 CNS; 50.1% with SF-295 CNS; 54.5% with SF-539 CNS; 77% with UACC-257 melanoma. For the same compound, the growth in the assay on M14 melanoma is 33.6%.

For the compound `COc1ccc(-c2nc(NC(=O)CS(=O)(=O)c3ccc(F)cc3)sc2C)cc1`, the growth was 37% in the assay with NCI-H23 lung; 93.9% in the assay on NCI-H226 lung; 69.5% with NCI-H322M lung; 65.3% in the assay with HOP-62 NSCLC; 59.2% in the assay with NCI-H460 lung; 37% in the assay with HOP-92 NSCLC. Also, the growth in the assay on NCI-H522 lung is 49%; in the assay with 786-0 renal it was 60.9%; with COLO 205 colon, 88.8%; in the assay on DU-145 prostate, 79%; in the assay on K-562 leukemia, 26.4%; in the assay with MALME-3M melanoma it was 55.2%. The growth in the assay on MDA-MB-231 breast is -37.1% (active); with RXF 393 renal, 14.4%; in the assay on SF-268 CNS, 65.3%; with SF-295 CNS it was 25.1%; in the assay on SF-539 CNS, 73.6%; with UACC-257 melanoma it was 65.1%. Moreover, the growth in the assay with M14 melanoma is 44%.

As to `CNC(=O)c1cc(Oc2ccc(NC(=O)Nc3ccc(Cl)c(C(C)(C)C)c3)c(F)c2)ccn1`, the growth with NCI-H23 lung is 19.7%; with NCI-H226 lung it was 36.2%; in the assay on NCI-H322M lung, 107%; with HOP-62 NSCLC, 64.4%; in the assay on NCI-H460 lung it was 48.8%; in the assay on HOP-92 NSCLC, 75.9%. Further, the growth was 28.7% with NCI-H522 lung; 79% in the assay with 786-0 renal; 19.6% with COLO 205 colon; 60.8% in the assay with DU-145 prostate; 19% in the assay with K-562 leukemia; 0.423% (active) with MALME-3M melanoma. Further, the growth was 48.4% in the assay on MDA-MB-231 breast; 90% in the assay with RXF 393 renal; 59.1% in the assay with SF-268 CNS; 24.5% with SF-295 CNS; 46.6% in the assay with SF-539 CNS; 20.7% in the assay on UACC-257 melanoma. Moreover, in the assay on M14 melanoma, the growth is 22.4%.

In the case of `COc1cccc(C2(C)Nc3ccccc3-c3nc4ccccc4n32)c1` (centres undefined), the growth is 102% in the assay on NCI-H23 lung; 102% with NCI-H226 lung; 92% in the assay with NCI-H322M lung; 97.7% in the assay on HOP-62 NSCLC; 101% in the assay on NCI-H460 lung; 93.4% with HOP-92 NSCLC. The growth was 103% with NCI-H522 lung; 101% in the assay on 786-0 renal; 109% with COLO 205 colon; 112% in the assay with DU-145 prostate; 100% in the assay on K-562 leukemia; 108% in the assay on MALME-3M melanoma. The growth in the assay on MDA-MB-231 breast was 101%; with RXF 393 renal, 111%; in the assay with SF-268 CNS, 110%; with SF-295 CNS, 94.6%; in the assay with SF-539 CNS, 105%; in the assay with UACC-257 melanoma, 110%. In the assay with M14 melanoma, the growth was 102%.

Consider `Nc1c(C(=O)Nc2ccccc2F)sc2nc3c(cc12)C(=O)CCC3`, for which the growth is 42.8% in the assay with NCI-H23 lung; 75.1% with NCI-H226 lung; 68.8% in the assay on NCI-H322M lung; 42.7% in the assay on HOP-62 NSCLC; 11.4% in the assay on NCI-H460 lung; 53.6% in the assay on HOP-92 NSCLC. Also, the growth is -15.2% (active) with NCI-H522 lung; 41.5% with 786-0 renal; 5.76% (active) in the assay on COLO 205 colon; 8.4% (active) in the assay with DU-145 prostate; 26.3% with K-562 leukemia; 48.9% in the assay with MDA-MB-231 breast. Besides, the growth in the assay with RXF 393 renal is 9.63% (active); with SF-268 CNS, 54.9%; with SF-295 CNS it was 3.17% (active); in the assay on SF-539 CNS it was 10.5%; in the assay with UACC-257 melanoma it was 66.9%; with M14 melanoma, 19.2%.

Take `N#Cc1c2c([nH]c(=O)c1C(N)=O)CCCCC2`: the growth in the assay with NCI-H23 lung is 100%; with NCI-H226 lung, 100%; in the assay on NCI-H322M lung, 97.6%; in the assay with HOP-62 NSCLC, 92.4%; with NCI-H460 lung, 105%; with HOP-92 NSCLC, 112%. In addition, the growth is 90.7% with NCI-H522 lung; 98.5% in the assay on 786-0 renal; 102% in the assay with COLO 205 colon; 115% in the assay on DU-145 prostate; 113% with K-562 leukemia; 90.5% with MALME-3M melanoma. In addition, the growth was 102% with MDA-MB-231 breast; 108% in the assay on RXF 393 renal; 103% in the assay with SF-268 CNS; 101% with SF-295 CNS; 95.1% in the assay on SF-539 CNS; 96.7% with UACC-257 melanoma. For the same compound, the growth in the assay on M14 melanoma is 95.6%.

Take `Cc1ccc(Cl)cc1Nc1nc(C(F)(F)F)ccc1C(=O)N/N=C/c1c(Cl)cccc1Cl`: the growth is 6.65% (active) in the assay with NCI-H23 lung; -40.5% (active) with NCI-H226 lung; 17.8% in the assay on NCI-H322M lung; 7.32% (active) in the assay on HOP-62 NSCLC; -0.639% (active) in the assay with NCI-H460 lung; -31% (active) in the assay on HOP-92 NSCLC. For the same compound, the growth is -16.7% (active) in the assay with NCI-H522 lung; -32.6% (active) with 786-0 renal; -51.5% (active) in the assay on COLO 205 colon; 2.91% (active) in the assay with DU-145 prostate; 6.49% (active) in the assay on K-562 leukemia; -12.2% (active) in the assay with MDA-MB-231 breast. Moreover, the growth in the assay with RXF 393 renal was -53.7% (active); in the assay on SF-268 CNS, -7.33% (active); in the assay with SF-295 CNS, -17.7% (active); in the assay on SF-539 CNS it was -17% (active); in the assay on UACC-257 melanoma it was -27.3% (active); in the assay with M14 melanoma, 11.3%.

On to `Cc1nc(Nc2nc3ccccc3o2)nc(-c2cccc([N+](=O)[O-])c2)c1C(=O)Nc1ccc(F)c(Cl)c1`, for which the growth in the assay on NCI-H23 lung is 0.258% (active); in the assay on NCI-H226 lung it was 10.3%; in the assay on NCI-H322M lung, 24.9%; with HOP-62 NSCLC, 16%; with NCI-H460 lung, 2.04% (active); in the assay on HOP-92 NSCLC, -38.9% (active). In addition, the growth in the assay with NCI-H522 lung was -20.5% (active); in the assay on 786-0 renal, 18.4%; with COLO 205 colon it was 9.63% (active); in the assay on DU-145 prostate, 18.6%; in the assay on K-562 leukemia it was 4.49% (active); in the assay with MALME-3M melanoma, 6.18% (active). The growth in the assay with MDA-MB-231 breast is -17.4% (active); in the assay on RXF 393 renal it was 29.4%; in the assay with SF-268 CNS it was 11.9%; in the assay with SF-295 CNS, -40.7% (active); in the assay with SF-539 CNS, 25.7%; in the assay on UACC-257 melanoma it was -11.3% (active). In the assay on M14 melanoma, the growth was 15.6%.
